hERG WT inh = blocks the wildtype human KCNH2 potassium channel. 340,000 compounds, 0.37% hits. U2OS, BacMam KCNH2, thallium flux FluxOr; hits give low values. Q12809. activity change, % at 1.84 µM. AID 720551;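 active = maximum activity change below -70%; inconclusive = maximum activity change between -70% and -50%; inactive = maximum activity change above -50%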; also: % is scaled to controls: 0 for no effect and ±100 for the full control effect
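U2OS cells were transduced with wild-type KCNH2 virus (2.03 x 10^8 / mL) for 4 h at room temperature, then cultured overnight at 37 C. Thallium flux was read with FluxOr dye. Rate constants were normalized to DMSO controls.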
CCT chaperon mod = changes cytosolic chaperonin activity; purified chaperonin ATPase assay, HTRF ADP detection, 30 min; activity change, % (concentration not given with the values), hits read low; 360,000 compounds, 0.3% hits; AID 651819; in the data active = activity change below about -30%; also: % is scaled to controls: 0 for no effect and ±100 for the full control effect
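We incubate TRiC, 40 or 20 nM final, with library compounds at 76 uM and 10 uM ATP for 30 min at 37 °C. ADP formed is detected with Transcreener HTRF reagents after 30 min at room temperature.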
Rango dissoc inh = inhibitors of RanGTP-induced Rango-importin beta complex dissociation; O95149+P62826; Biochemical FRET Rango-importin beta, RanGTP-induced dissociation; Potency, µM (doses to about 46.1 µM), inactives show top-dose activity change, negative = inhibition; 340,000 compounds, 0.071% hits; also: potency is read from the fitted curve at half-maximal effect; % of control where 0% means no effect; nearly all actives have a fitted effect of over 45% in size
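Recombinant Rango FRET biosensor (EYFP–snurportin 1 IBB–cerulean CFP10) at 0.1 uM premixed with 0.25 uM importin beta in PBS, 1 mM DTT, 0.02% Tween-20, 0.1% BSA. Compound added 5 min; RanGTP-RCC1 (0.6 uM Ran, 2 mM GTP, 0.2 uM RCC1) then triggers release, read at 45 min.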
Mm-Cpn inhibitor = inhibitors of Methanococcus maripaludis chaperonin TRiC (MmCpn); 330,000 compounds, 0.031% hits; Potency, µM (doses to about 76.9 µM), without a hit: top-dose activity, negative = inhibition, usual class: inhibitors; purified Mm-Cpn ATPase, ADP Transcreener TR-FRET; active = well fitted inhibition curve with a large enough effect; inconclusive = small, poorly fitted or top-dose-only effect; also: potency is read from the fitted curve at half-maximal effect; % is scaled to controls: 0 for no effect and ±100 for the full control effect; nearly all actives have a fitted effect of over 80% in size
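Reaction buffer contained 30 mM Tris pH 7.4, 100 mM KCl, 5 mM MgCl2 and 1 mM DTT. Mm-CPN (25 nM final) hydrolysed 10 uM ATP over 30 min at 37°C; ADP was read by HTRF.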
Rango-impB inh = inhibitors of Rango-importin beta complex formation; Rango CFP/YFP FRET sensor + importin beta, 45 min; Potency, µM (highest dose often 92.2 µM), for inactives: at the top dose inhibition of complex formation; AID 540263; 340,000 compounds, 0.031% hits;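 also: potency is read from the fitted curve at half-maximal effect; 0% = DMSO wells and 100% = buffer wells lacking importin beta; nearly all actives have a fitted effect of over 15% in size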
Target sequence (Q14974 whole entry, looked up): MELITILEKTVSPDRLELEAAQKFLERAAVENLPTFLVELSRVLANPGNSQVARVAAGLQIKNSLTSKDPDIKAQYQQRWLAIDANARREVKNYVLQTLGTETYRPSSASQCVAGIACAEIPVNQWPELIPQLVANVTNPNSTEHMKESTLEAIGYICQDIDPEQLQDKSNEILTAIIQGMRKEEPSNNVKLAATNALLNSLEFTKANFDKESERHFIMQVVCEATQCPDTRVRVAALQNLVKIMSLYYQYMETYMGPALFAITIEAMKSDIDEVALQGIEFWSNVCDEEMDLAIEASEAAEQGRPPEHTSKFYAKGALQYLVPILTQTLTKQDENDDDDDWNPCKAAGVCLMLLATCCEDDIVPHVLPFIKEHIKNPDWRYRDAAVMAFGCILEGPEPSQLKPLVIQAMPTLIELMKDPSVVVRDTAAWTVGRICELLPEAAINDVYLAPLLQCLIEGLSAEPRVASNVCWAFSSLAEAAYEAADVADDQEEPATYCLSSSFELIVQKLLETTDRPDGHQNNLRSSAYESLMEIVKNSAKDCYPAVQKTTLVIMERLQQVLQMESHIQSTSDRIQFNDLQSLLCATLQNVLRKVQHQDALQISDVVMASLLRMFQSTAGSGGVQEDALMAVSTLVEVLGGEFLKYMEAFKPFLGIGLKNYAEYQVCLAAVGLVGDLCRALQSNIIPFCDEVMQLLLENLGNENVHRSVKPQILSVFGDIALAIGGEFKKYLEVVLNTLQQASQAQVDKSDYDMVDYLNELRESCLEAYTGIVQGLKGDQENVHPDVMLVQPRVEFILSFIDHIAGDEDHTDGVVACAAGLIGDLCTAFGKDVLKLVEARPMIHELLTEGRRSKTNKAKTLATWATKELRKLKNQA
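Inhibition scored from the CFP 486 nm/YFP 530 nm FRET ratio 45 min after adding 0.125 microM importin beta to 50 nM Rango biosensor preincubated 5 min with compound (room temperature, PBS with DTT, Tween-20, BSA). No-importin wells as positive control.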
KCNH2 3.1 block = inhibitors of human KCNH2 3.1 potassium channel isoform; U2OS KCNH2 3.1, thallium flux FluxOr; hits give low values; activity change, % (tested at about 1.8 µM); 340,000 compounds, 0.95% hits; AID 720553;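 active = maximum activity change below -70%; inconclusive = maximum activity change from -70% to -50%; inactive = maximum activity change above -50%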;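 also: thallium influx rate constant from kinetic fluorescence after stimulation buffer; % is scaled to controls: 0 for no effect and ±100 for the full control effect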
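Normalized rate constant (relative to positive and negative DMSO controls) derived from a 2 min kinetic fluorescence read after stimulation; U2OS cells expressing the 3.1 isoform via virus at 1.77 x 10^8 /mL.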
Active calls of the source: *; ? = inconclusive; / = no result shown; [ ] = dose if it differs, or a comment. This is a sample that favours compounds with a hit; in the whole collection about 1.4% have one here. Unless noted, calls follow the shape of the full dose curve.

SMILES	hERG WT inh	CCT chaperon mod	Rango dissoc inh	Mm-Cpn inhibitor	Rango-impB inh	KCNH2 3.1 block
CC(=O)Nc1ccc(NC2=Nc3ccccc3N3C2=Nc2c(c(C)nn2-c2ccccc2)C3c2ccccc2)cc1 (centres undefined)	-4	-1	?	-8%	?	-12
Cc1cc(C(=O)NC2CC(C)(C)Cc3c2cnn3-c2cccc(F)c2)nn1C (centres undefined)	0	2	42%	0%	2%	3
COCC1CCCCN1C(=O)c1cccc(OC2CCN(S(C)(=O)=O)CC2)c1 (centres undefined)	-7	-3	-3%	0%	0%	7
COc1ccc(OC)c(NC(=O)c2cccc(N3C(=O)C4C5CCC(C5)C4C3=O)c2)c1 (centres undefined)	-1	0	-10%	0%	1%	-6
Cn1c(=O)c(C(=O)CN2CCN(S(=O)(=O)c3ccccc3)CC2)c(N)n(Cc2ccccc2)c1=O	1	-4	-7%	-1%	-6%	3
COc1cccc(NC(=O)CSc2nnc3ccc(-c4ccccn4)nn23)c1	-1	-2	-12%	-17%	1%	-4
COc1ccc(-c2nnc(SCC(=O)NC(=O)NCc3ccccc3)o2)cc1	-9	0	2%	0%	-2%	-118*
Fc1ccccc1CNCCC(Cc1ccccc1)c1ccc2c(c1)OCO2 (centres undefined)	21	1	-18%	2%	?	-11
CC1Oc2ccccc2C=C1/C=C1/SC(N2CCOCC2)=NC1=O (centres undefined)	20	-39*	?	0%	?	9
OC(COCc1cccs1)CN1CCN(c2ccccc2Cl)CC1 (centres undefined)	7	1	2%	0%	1%	-83*
CN(C)c1ccc(C=C2SC(=S)N(Cc3ccco3)C2=O)cc1	-35	-2	/	/	/	-28
COc1ccc(OC)c(NC(=O)c2cccc(N3C(=O)C4C5C=CC(C6CC56)C4C3=O)c2)c1 (centres undefined)	-167*	0	14%	0%	0%	-39
COc1ccc(OCCN2CCN(C(=O)c3ccc(OC(F)F)c(OC)c3)CC2)cc1	26	1	13%	1%	0%	-76*
O=C1CN(C(=O)COc2c(F)c(F)cc(F)c2F)c2ccccc2N1	6	-2	-18%	0%	0%	18
Cc1ccc(N/C(N)=N/c2nc(C)cc(N3CCCCC3)n2)c(C)c1	-14	-1	5%	1%	6%	-97*
COc1cccc(C(=O)N2CCCc3ccccc32)c1OC	-9	-1	/	/	/	3
COc1ccccc1C(=O)Nc1ccc(-c2nnc(SCC(=O)O)n2C)cc1	13	-7	-2%	0%	3%	0
Cc1ccc(S(=O)(=O)NCC(c2cccnc2)N2CCc3ccccc32)cc1 (centres undefined)	19	-49*	-6%	0%	-3%	-6
COc1ccc(-c2cc(C(=O)N3CCN(c4ncccn4)CC3)c3ccccc3n2)cc1OC	16	-60*	-1%	1%	6%	-142*
COc1cccc(C(NC(C)=O)c2ccc3cccnc3c2O)c1 (centres undefined)	-82*	-1	12%	-1%	-2%	-5
CC(C)C[C@H]1CN(CCCC[C@H]2CNC(=O)C(=O)N2CCC2CCCCC2)C(=O)C(=O)N1CC1CCCCC1	/	1	/	/	/	/
COc1cc(/C=N/NC(=O)CCN2CCN(C(c3ccccc3)c3ccccc3)CC2)ccc1O	-43	-5	2%	-1%	1%	-106*
Cc1cccc(C)c1NC(=O)CNC(=O)Cc1c[nH]c2ccccc12	-106*	2	-12%	-13%	-1%	5
COc1ccc(Nc2cc3n(c(=O)n2)CCc2cc(OC)c(OC)cc2-3)cc1	1	-4	?	0%	?	1
O=C1CC(C(=O)O)S/C(=N\N=C\c2ccc(Br)cc2)N1 (centres undefined)	-2	-1	-1%	0%	0%	9
SMILES	hERG WT inh	CCT chaperon mod	Rango dissoc inh	Mm-Cpn inhibitor	Rango-impB inh	KCNH2 3.1 block
Fc1ccc(OCCCCCN2CCCC2)cc1	9	3	-5%	-3%	-3%	-98*
Fc1ccc(Nc2nc(NCc3ccco3)c3ccccc3n2)cc1	-13	-2	0%	3%	2%	-92*
CCOC(=O)C1=C(C)NC(=O)C(C(N)=O)C1c1ccccc1 (centres undefined)	6	-1	0%	-1%	0%	0
c1ccc(CNc2nc3ccccc3[nH]2)cc1	-9	0	26%	-1%	?	1
CCCc1cc(=O)[nH]c(SC/C=C/c2ccccc2)n1	-14	1	-5%	/	5%	-3
Cc1cc(C)nc(NS(=O)(=O)c2ccc(NS(=O)(=O)c3ccccc3)cc2)n1	-4	-1	0%	1%	3%	12
COC(=O)c1[nH]c2ccccc2c1Sc1ccccc1	3	0	-3%	?	2%	-14
COc1ccc(CN2CCC(C(=O)Nc3ccc(Oc4cccnc4)cc3)CC2)c(C)c1C	5	0	-3%	2%	2%	-74*
COC(=O)c1ccc(C2N=C(c3cccs3)CC(c3ccccc3O)N2)cc1 (centres undefined)	4	3	15µM*	-10%	?	-12
CC(C)c1c(C#N)c(N)nc(SCC(=O)c2cc3ccccc3oc2=O)c1C#N	-3	-2	-9%	-3%	?	-7
COc1ccccc1N1CCN(C/C(C)=C/c2ccccc2)CC1	33	-3	1%	-1%	0%	-98*
Cc1ccc(C(=O)NCc2ccc3c(c2)OCO3)cc1S(=O)(=O)N1CCCCC1	-91*	2	-6%	-3%	-4%	-14
N=c1oc2c3c4c(cc2cc1C(=O)Nc1ccccc1)CCCN4CCC3	-223*	-2	?	-2%	?	-85*
O=C(CN1CCN(Cc2ccccc2)CC1)Nc1ccc([N+](=O)[O-])cc1C(=O)Nc1ccccc1F	-82*	0	-9%	0%	0%	-103*
Cc1cccc(NC(=O)CNCC(=O)Nc2cccc(C)c2C)c1C	-3	-49*	24%	1%	-2%	-5
CSc1nc2ccc(Br)cc2[nH]1	1	1	-4%	1%	-1%	-72*
O=C(c1ccco1)N1CCN(C(=O)C2CC(=O)N(c3ccc(Cl)cc3)C2)CC1 (centres undefined)	-12	-2	0%	2%	1%	-95*
